Peg3 prom inh – inhibitors of Peg3 promoter; 360,000 tested, 1.7% active; HeLa PEG-Prom luciferase reporter, luminescence, overnight; inhibition, % at 20 µM;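 active = inhibition of at least 50% at 20 µM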
KKLEB tox – reduces viability of KKLEB cystic fibrosis airway cells. KKLEB CF airway cells viability, ATPlite luminescence, overnight; stronger effect = lower value; cells stimulated with P. aeruginosa culture filtrate. activity change (cytotoxicity), % at 5 µM. 360,000 tested, 0.36% active. AID 602141;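 active = corrected activity change at or below -50% at 5 µM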
CF NFkB inh – inhibitors of cystic fibrosis induced NF-kB; inhibition, % at 5 µM; 360,000 tested, 0.86% active; KKLEB NF-kB-GFP reporter, PAF-induced, GFP fluorescence overnight;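 active = at least 50% inhibition at 5 µM, scaled per plate between neutral and stimulator controls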;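 note: PAF is a Pseudomonas aeruginosa culture filtrate used as stimulus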
TRPM1 prom inh – MITF TRPM1 promoter inhibition in SK-MEL-5 cells; 330,000 tested, 0.83% active; SK-MEL-5 TRPM1 promoter luciferase, 24 h; inhibition, % at 12.5 µM;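 active = mean inhibition across replicates of 60% or more, whatever share of single replicates reaches that level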
HIF-2a inh – HIF-2a inhibition. 786-0 RCC cells HIF-2a reporter, luciferase luminescence, overnight. inhibition, % at 18.8 µM. 360,000 tested, 0.72% active. AID 624352;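 active = inhibition of the luminescence signal of 40% or more relative to plate controls, in a single-dose primary screen at 18.75 µM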
EBV LMP1 NFkB – inhibitors of Epstein-Barr LMP1-induced NF-kappaB reporter; 350,000 tested, 0.69% active; AID 504558; LMP1-induced NF-kappaB luciferase reporter cells, luminescence; inhibition, % at 12.5 µM; in the data active = inhibition above about 41%
Large screens that a line does not name were inactive. Hits are enriched below; roughly 3% of the tested compounds scored in any of these assays.

COc1cccc(C(=O)Nc2cccc(-c3nnc(-c4ccco4)o3)c2)c1	Peg3 prom inh 94.1
CC(=O)NC(c1cccc(F)c1)c1nc(-c2ccc(N(C)C)cc2)cs1 (stereo not drawn)	none (no result: TRPM1 prom inh, EBV LMP1 NFkB)
O=C(NCc1c(Cl)cccc1Cl)c1[nH]c(C(F)(F)F)nc1-c1ccccc1	none (no result: TRPM1 prom inh, EBV LMP1 NFkB)
CSc1oc(-c2ccc(F)cc2)nc1S(=O)(=O)c1ccc(F)cc1	EBV LMP1 NFkB 89
COc1ccc(-c2cnc3c(NC=O)cc(-c4cc(OC)c(OC)c(OC)c4)cn23)cc1OC	Peg3 prom inh 65 (no result: TRPM1 prom inh, EBV LMP1 NFkB)
Cc1cc(C)c(CN2CCN(C(=O)Cn3cnc(C(=O)Nc4ccc(C)c(C)c4)n3)CC2)c(C)c1	Peg3 prom inh 86, KKLEB tox -69
CC1(c2nnnn2C2CCCC2)CCC(=O)N1c1ccc2c(c1)OCCO2 (stereo not drawn)	none (no result: Peg3 prom inh, KKLEB tox, CF NFkB inh, TRPM1 prom inh, EBV LMP1 NFkB)
O=C(/C=C/c1ccco1)Oc1cc(Br)cc(/C=N/NC(=O)c2ccccc2O)c1	EBV LMP1 NFkB 61
COc1cc2c3nnc(-c4ccc(F)cc4)c-3cn(Cc3ccc(F)cc3)c2cc1OC	Peg3 prom inh 97.8, TRPM1 prom inh 73.1
Nc1[nH]c(C(=O)c2ccccc2)c(-c2ccncc2)c1C(=O)NCc1ccc(Cl)cc1	none (no result: Peg3 prom inh, KKLEB tox, CF NFkB inh, TRPM1 prom inh, EBV LMP1 NFkB)
COC(=O)[C@]12CCCCC=C1N(Cc1cccc3ccccc13)C(=O)[C@H](CC(=O)N1CCSCC1)C2	none (no result: Peg3 prom inh, KKLEB tox, CF NFkB inh, TRPM1 prom inh, EBV LMP1 NFkB)
CCOC(=O)C(=O)N(C)c1c(CC)nc2c(OCc3cccc(OC)c3)cccn12	none (no result: TRPM1 prom inh, EBV LMP1 NFkB)
CC(C)(C)S(=O)(=O)N1C[C@H]2C(=CC[C@@H]3C(=O)N(c4ccccc4)C(=O)[C@@H]32)[C@H]1CCO	none
CCN(CC)C(=O)C1=C(C)N(Cc2ccc(OC)cc2)C(=O)C(CC(=O)NC2CCCC2)C1 (stereo not drawn)	none (no result: TRPM1 prom inh)
CC(N)c1csc(Nc2ccc(C(=O)c3ccccc3)cc2)n1 (stereo not drawn)	none (no result: TRPM1 prom inh, EBV LMP1 NFkB)
CC(C)N1CCc2c(sc(NC(=O)c3ccc(S(=O)(=O)N4CCCCC4C)cc3)c2C(N)=O)C1 (stereo not drawn)	Peg3 prom inh 68
CCNc1nc(CN2CCOCC2)nc2sc3c(c12)CCC3	EBV LMP1 NFkB 64.9
CN(C)CCOc1ccc(-c2c(-c3ccsc3)sc3ccccc23)cc1	Peg3 prom inh 98
CC(C(=O)NCc1ccc(Cl)cc1)n1cccc1C(=O)c1ccccc1 (stereo not drawn)	EBV LMP1 NFkB 74.1
Cc1cccc(NC(=O)C(=O)NNC(=O)c2ccc(C(C)(C)C)cc2)c1	KKLEB tox -62, CF NFkB inh 84
CCOC1=C2CN(S(=O)(=O)c3ccc(C)cc3)[C@H](c3ccccc3)C[C@@H]2N(S(=O)(=O)c2ccc(C)cc2)[C@H](c2cccc(C)c2)C1	none (no result: TRPM1 prom inh, EBV LMP1 NFkB)
CCNC(=O)C1(C)CCCN1C(=O)c1cnc2ccccc2n1 (stereo not drawn)	none (no result: TRPM1 prom inh, EBV LMP1 NFkB)
CN(Cc1ccc2c(c1)CCCN2C)C(=O)[C@H]1O[C@@H](n2cnc3c(N)ncnc32)[C@H](O)[C@@H]1O	none (no result: TRPM1 prom inh, EBV LMP1 NFkB)
CCCCn1nnnc1C1(C)CCC(=O)N1Cc1ccc(C)cc1 (stereo not drawn)	none (no result: Peg3 prom inh, KKLEB tox, CF NFkB inh, TRPM1 prom inh, EBV LMP1 NFkB)
CCOc1ccc(S(=O)(=O)N2CCN(C(=O)c3cc([N+](=O)[O-])ccc3N3CCOCC3)CC2)cc1	none
Cc1ccc(NC(=O)c2cnc(N3CCN(c4ccccn4)CC3)c3ccccc23)c(Br)c1	Peg3 prom inh 89.9
Cn1nc(C(F)(F)F)c(/C=N/OC(=O)c2ccccc2)c1SCc1ccccc1Cl	Peg3 prom inh 52.8
CCC(=O)N1CCN(c2ccnc3cc(Cl)ccc23)CC1	none
COc1ccc(OC)c(NC(=O)COc2coc(CN3CCc4ccccc43)cc2=O)c1	EBV LMP1 NFkB 49.9
CCc1ccccc1N(CC(=O)NCc1ccco1)C(=O)c1snc(C(N)=O)c1N	EBV LMP1 NFkB 54.7
CC(C)(C)S(=O)N1Cc2cc(C(=O)Nc3ccc(-c4ccccc4)cc3)nc(-c3cccc(-c4cc5ccccc5o4)c3)c2[C@@H]1CCO (stereo partly drawn)	Peg3 prom inh 93 (no result: TRPM1 prom inh, EBV LMP1 NFkB)
Cc1cccc(NC(=O)c2cccc(S(=O)(=O)N(C)C3CCCCC3)c2)n1	none (no result: TRPM1 prom inh)
O=C(O)c1ccc(Oc2nc3ccccc3s2)cc1	Peg3 prom inh 84.0
CCN1CCc2c(sc(NC(=O)c3cc4ccccc4cc3OC)c2C(N)=O)C1	Peg3 prom inh 109.9
